# Assay results from PubChem BioAssay.
# Calls of active or inactive are those of the source. Unless noted, no rule for the calls is given here.
# What was measured:
# [1] = resazurin metabolic signal in HepG2 cells – cell-based, resazurin fluorescence, 24 h, PK04 Diversity Set, profiling panel (AID 1172); conditions: HepG2 viability, higher = more signal
# [2] = budding yeast growth changes without added modifier – OD600, strain BY4716, 24 h, basal condition, primary screen (AID 1173); conditions: S. cerevisiae BY4716 growth, OD600, 24 h; higher = more signal, called active from +8 up or from −8 down
# [3] = viability profiling in MM1S myeloma cells – cell-based, resazurin fluorescence, basal, 24 h, PK04 Diversity Set, profiling panel (AID 1174); conditions: higher = more signal, called active from +8 up or from −8 down;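 also: MM1S multiple myeloma cell line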
# [4] = molecular target: Dihydroorotate dehydrogenase (quinone), mitochondrial (Plasmodium falciparum (isolate 3D7)) (UniProt Q08210); assay: inhibition of P. falciparum DHODH – biochemical, C-terminal His tag, absorbance 600 nm, primary screen (AID 1175); conditions: PfDHODH enzyme, DCIP absorbance 600 nm; higher = more signal, called active from +8 up or from −8 down;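 also: recombinant parasite enzyme with a five histidine tag at its C terminus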
# Dihydroorotate dehydrogenase (quinone), mitochondrial (Plasmodium falciparum (isolate 3D7)), sequence (Q08210 whole entry, looked up): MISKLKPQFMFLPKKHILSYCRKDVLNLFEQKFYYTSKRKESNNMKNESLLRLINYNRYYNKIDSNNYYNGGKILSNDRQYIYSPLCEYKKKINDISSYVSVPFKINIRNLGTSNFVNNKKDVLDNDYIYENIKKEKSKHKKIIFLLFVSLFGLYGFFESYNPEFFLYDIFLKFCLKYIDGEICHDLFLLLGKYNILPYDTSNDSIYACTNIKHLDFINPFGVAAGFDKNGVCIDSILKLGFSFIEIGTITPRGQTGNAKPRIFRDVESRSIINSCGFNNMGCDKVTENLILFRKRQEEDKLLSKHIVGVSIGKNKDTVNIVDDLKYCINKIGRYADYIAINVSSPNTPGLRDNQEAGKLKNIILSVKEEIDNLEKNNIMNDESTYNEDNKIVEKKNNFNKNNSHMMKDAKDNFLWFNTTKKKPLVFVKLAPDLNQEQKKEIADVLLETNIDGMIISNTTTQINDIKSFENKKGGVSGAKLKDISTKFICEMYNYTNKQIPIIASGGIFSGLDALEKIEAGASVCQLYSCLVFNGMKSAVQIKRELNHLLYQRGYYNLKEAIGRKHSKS
# [5] = inhibition of PAO1 biofilm formation – strain PAO1, LB-PBS medium, absorbance 600 nm, primary screen (AID 1176); conditions: P. aeruginosa PAO1 growth/biofilm, A600, 12 h; higher = more signal
# [6] = growth modulation of vineyard yeast isolate – strain RM11-1a, OD600, basal, 24 h, primary screen (AID 1177);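 also: cultures grown under basal conditions with no added stressor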; conditions: S. cerevisiae RM11-1a growth, OD600, 24 h; higher = more signal, called active from +8 up or from −8 down
# [7] = growth of efflux-deficient E. coli DRC39 – strain DRC39, OD650, 24 h, E. coli filamentation inducers, primary screen (AID 1178);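 also: growth measured as culture turbidity by optical density at 650 nm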; conditions: E. coli DRC39 acrAB, higher = more signal, called active from +8 up or from −8 down
# [8] = growth of efflux-deficient E. coli DRC39 – strain DRC39, OD650, 48 h, E. coli filamentation inducers, primary screen (AID 1179);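 also: screen aims at cell division blockers that make cells filament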; conditions: E. coli DRC39 delta-acrAB growth, higher = more signal, called active from +8 up or from −8 down
# [9] = viability profiling in RPMI8226 myeloma cells – cell-based, resazurin fluorescence, basal, 24 h, PK04 Diversity Set, profiling panel (AID 1180); conditions: higher = more signal;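 also: RPMI8826 multiple myeloma cell line at 5000 cells per well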
# [10] = molecular target: E3 ubiquitin-protein ligase XIAP (Homo sapiens) (UniProt P98170); assay: small molecules binding XIAP protein – biophysical, small-molecule microarray, fluorescence 635 nm, primary screen (AID 1181); conditions: higher = more signal;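 also: score merges 667 nm emission and signal to noise over triplicate slides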
# E3 ubiquitin-protein ligase XIAP (Homo sapiens), sequence (P98170 whole entry, looked up, the tested form may be a part): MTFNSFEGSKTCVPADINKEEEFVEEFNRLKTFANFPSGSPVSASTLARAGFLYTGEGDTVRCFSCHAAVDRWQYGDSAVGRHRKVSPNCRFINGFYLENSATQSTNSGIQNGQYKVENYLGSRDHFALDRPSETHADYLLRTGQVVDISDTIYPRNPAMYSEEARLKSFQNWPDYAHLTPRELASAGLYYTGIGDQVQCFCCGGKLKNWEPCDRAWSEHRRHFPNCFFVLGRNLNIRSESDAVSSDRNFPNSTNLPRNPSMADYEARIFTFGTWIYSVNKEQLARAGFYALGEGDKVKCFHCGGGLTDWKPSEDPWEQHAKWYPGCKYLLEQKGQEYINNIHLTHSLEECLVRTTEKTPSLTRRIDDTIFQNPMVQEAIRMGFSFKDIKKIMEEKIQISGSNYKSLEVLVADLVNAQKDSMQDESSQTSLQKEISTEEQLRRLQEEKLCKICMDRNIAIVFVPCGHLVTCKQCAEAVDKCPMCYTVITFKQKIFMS
# [11] = test system: XIP peptide (Xip251-270) binding; assay: XIP fragment 251-270 binding compounds – biochemical, small-molecule microarray, fluorescence 635/667 nm, 0.1 µg/mL protein, primary screen (AID 1182); conditions: fluorescent protein binding, 635 nm, higher = more signal, called active from +8 up or from −8 down
# [12] = test system: XIP peptide (Xip251-270); assay: compounds binding XIP fragment 251-270 – biochemical, small-molecule microarray, fluorescence 635/667 nm, 0.5 µg/mL protein, primary screen (AID 1183); conditions: fluorescence 635 nm, higher = more signal
# [13] = blood-stage malaria parasite viability loss – strain 3D7, DAPI fluorescence, 100 nL, primary screen (AID 1184);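 also: parasites grown inside human red blood cells in medium with human serum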; conditions: P. falciparum 3D7 growth, 3 d, higher = more signal
# [14] = molecular target: Homeobox protein Hox-A13 (Mus musculus) (UniProt Q62424); assay: disruptors of Hoxa13 oligonucleotide interaction – biochemical, fluorescence polarization, labeled oligonucleotide, primary screen (AID 1185); conditions: Hoxa13:DNA binding, 15 min, higher = more signal, called active from +8 up or from −8 down
# Homeobox protein Hox-A13 (Mus musculus), sequence (Q62424 whole entry, looked up): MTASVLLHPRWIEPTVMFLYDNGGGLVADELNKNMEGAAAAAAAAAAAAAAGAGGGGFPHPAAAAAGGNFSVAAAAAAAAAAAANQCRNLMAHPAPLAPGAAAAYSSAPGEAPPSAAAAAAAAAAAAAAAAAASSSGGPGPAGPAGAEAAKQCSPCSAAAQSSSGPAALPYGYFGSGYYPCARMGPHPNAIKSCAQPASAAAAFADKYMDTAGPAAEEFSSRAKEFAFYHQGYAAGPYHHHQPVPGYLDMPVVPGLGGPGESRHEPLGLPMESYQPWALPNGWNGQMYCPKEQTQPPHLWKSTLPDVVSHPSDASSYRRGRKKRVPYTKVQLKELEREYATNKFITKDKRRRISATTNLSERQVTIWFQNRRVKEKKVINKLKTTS
Structure (SMILES),z-score [1],z-score [2],z-score [3],composite z-score [4],z-score [5],z-score [6],z-score [7],z-score [8],z-score [9],composite z-score [10],composite z-score [11],composite z-score [12],z-score [13],z-score [14]
CCN1C(=O)[C@H]2[C@H]3[C@H](O)[C@H](O)CC(=NOC(C)CN4CCCCc5nc(C)c(C)cc54)[C@@H]3CC[C@H]2C1=O (some centres undefined),-1.3,-0.0913 (inactive),-0.669 (inactive),0.301 (inactive),-0.418 (inactive),0.002 (inactive),0.538 (inactive),1.2 (inactive),-0.889,-0.211,0.746 (inactive),0.196,0.0706,-1.48 (inactive)
COC(=O)C1=C(C)N(Cc2ccccc2)[C@]23O[C@](C(=O)OC)(C(=O)N2[C@@H]1c1ccccc1)[C@H]1CCOC(=O)[C@H]13,0.338,0.424 (inactive),0.444 (inactive),1.01 (inactive),-0.765 (inactive),1.55 (inactive),0.0676 (inactive),-0.164 (inactive),0.732,0.0896,0.303 (inactive),-0.202,-0.303,-4.7 (inactive)
CC(=O)OC[C@H]1O[C@H](C#CCCCc2ccccc2)C=C[C@@H]1OC(C)=O,-0.22,-2.31 (inactive),-4.16 (inactive),-0.791 (inactive),-0.0569 (inactive),0.291 (inactive),0.387 (inactive),-0.0416 (inactive),-2.47,0.072,1.05 (inactive),0.505,-0.107,-5.95 (inactive)
COC(=O)CC1OC1[C@H](C)[C@@H](OC)C(C)C (some centres undefined),-0.863,-4.59 (inactive),-1.91 (inactive),-3.39 (inactive),0.699 (inactive),0.748 (inactive),0.487 (inactive),0.293 (inactive),-1.43,-0.313,-0.0835 (inactive),-0.739,0.599,-4.65 (inactive)
C#CCCCON=C1C[C@@H](O)[C@@H](O)[C@@H]2[C@@H]3C(=O)N([C@@H](C)c4ccccc4)C(=O)[C@@H]3CC[C@H]12,-0.331,-1.27 (inactive),0.8 (inactive),-2.87 (inactive),-0.389 (inactive),-1.35 (inactive),-0.0604 (inactive),-0.12 (inactive),0.357,0.0537,-0.396 (inactive),0.164,-1.46,-2.2 (inactive)
O=C1[C@H]2[C@H]3[C@H](O)[C@H](O)CC(=NO[C@@H]4O[C@H](CO)[C@@H](O)[C@H](O)[C@H]4O)[C@@H]3CC[C@H]2C(=O)N1Cc1ccc2c(c1)OCO2,-0.191,-0.387 (inactive),0.0622 (inactive),0.0922 (inactive),-0.389 (inactive),-0.558 (inactive),-0.494 (inactive),-0.136 (inactive),0.36,-0.0552,0.297 (inactive),0.567,-1.06,-2.63 (inactive)
COc1ccc(O[C@H]2C=C[C@@H](c3ccccc3)O[C@@H]2COC(=O)CCC(C)=NO[C@H](C)c2cn([C@@H]3COC[C@H]3O)nn2)cc1,0.896,-0.419 (inactive),-0.191 (inactive),-4.78 (inactive),-0.467 (inactive),-0.572 (inactive),-1.09 (inactive),-0.033 (inactive),0.18,-0.138,0.0628 (inactive),0.596,-1.52,-6.96 (inactive)
CC=CC1=C(CO)[C@H](O)[C@H]2O[C@H]2[C@H]1O,-0.557,0.977 (inactive),-0.667 (inactive),0.439 (inactive),-0.47 (inactive),0.618 (inactive),-0.227 (inactive),-0.299 (inactive),0.0421,0.0774,-0.461 (inactive),-0.229,0.337,-0.532 (inactive)
C[C@@H]1C=CCC(=O)OC[C@H](C)C(=O)N[C@@H](C)C(=O)OC1,0.29,0.128 (inactive),0.617 (inactive),0.474 (inactive),-0.537 (inactive),0.317 (inactive),0.6 (inactive),0.879 (inactive),0.361,-0.113,0.0195 (inactive),-0.059,-0.207,0.442 (inactive)
C[C@@H]1CC[C@H]2C(=O)O[C@H](COc3ccc(C(C)(C)C)cc3)CN2[C@H]1c1ccc(Br)cc1,0.182,0.789 (inactive),0.837 (inactive),0.702 (inactive),0.18 (inactive),1.71 (inactive),-0.474 (inactive),-0.438 (inactive),1.12,-0.0118,-0.418 (inactive),0.769,-0.407,1.23 (inactive)
CC(C)=CCCC(C)=CCON=C1[C@H]2CCn3c(=O)n(C)c(=O)n3[C@H]2[C@H](O)[C@@H]2O[C@H]12,-0.653,-0.777 (inactive),-2.63 (inactive),-0.251 (inactive),-0.543 (inactive),0.199 (inactive),0.119 (inactive),0.214 (inactive),-0.88,0.153,0.258 (inactive),0.246,-1.55,-0.682 (inactive)
CC(=O)OC[C@H]1O[C@@H](ON=C[C@@H](C)[C@H](OCc2ccccc2)C(C)C)[C@H](OC(C)=O)[C@@H](OC(C)=O)[C@@H]1OC(C)=O,-1.04,0.0426 (inactive),-2.37 (inactive),-0.269 (inactive),1.01 (inactive),-0.519 (inactive),0.153 (inactive),0.722 (inactive),-0.8,-0.162,-0.182 (inactive),0.0517,0.317,-4.44 (inactive)
C[C@@H]1C=CCC(=O)OC[C@H](C)C(=O)OC[C@H]2O[C@H]1C=C[C@H]2O,0.0061,-0.368 (inactive),0.313 (inactive),0.603 (inactive),-0.814 (inactive),1.14 (inactive),0.0992 (inactive),-0.249 (inactive),0.52,-0.379,0.0137 (inactive),0.756,-0.315,-1.13 (inactive)
CCOC(=O)NN=C1C[C@@H](O)[C@@H](O)[C@@H]2[C@@H]3C(=O)N(CC)C(=O)[C@@H]3CC[C@@H]12,-0.0886,0.398 (inactive),-0.621 (inactive),-0.538 (inactive),-0.331 (inactive),-0.823 (inactive),-0.145 (inactive),-0.325 (inactive),-0.423,-0.105,-0.359 (inactive),0.482,0.518,0.443 (inactive)
CO[C@H]1COC(=O)[C@H](C)NC(=O)[C@@H](C)COC(=O)CC=C[C@@H]1C,-0.279,-0.518 (inactive),0.0346 (inactive),-0.0114 (inactive),-0.443 (inactive),-0.477 (inactive),0.327 (inactive),1.3 (inactive),0.0991,0.0593,0.166 (inactive),0.518,0.336,-0.467 (inactive)
CC(CCC(=O)OC[C@H]1O[C@H](C#Cc2ccccc2)C=C[C@@H]1Oc1ccc(C)cc1)=NOC[C@@H](O)[C@H]1O[C@@H]2OC(C)(C)O[C@@H]2[C@H]1O,-0.279,0.197 (inactive),0.134 (inactive),-2.15 (inactive),-0.324 (inactive),0.71 (inactive),0.844 (inactive),1.1 (inactive),0.0234,-0.325,0.0901 (inactive),-0.823,-0.521,-2.3 (inactive)
CCOC(=O)NN=C1C[C@@H](O)[C@@H](O)[C@@H]2[C@@H]3C(=O)N(C[C@@H]4CCCO4)C(=O)[C@@H]3CC[C@@H]12,0.208,0.623 (inactive),-0.307 (inactive),-0.851 (inactive),-0.674 (inactive),0.664 (inactive),0.914 (inactive),1.4 (inactive),0.0557,0.0432,0.0985 (inactive),-0.0422,0.839,0.513 (inactive)
CC(CCN1CCCCc2nc(C)c(C)cc21)=NOC(C)CN1CCCCc2nc(C)c(C)cc21 (centres undefined),0.149,-0.211 (inactive),-0.29 (inactive),0.159 (inactive),0.216 (inactive),0.596 (inactive),0.5 (inactive),-0.024 (inactive),0.643,0.24,0.29 (inactive),0.805,-0.883,-5.75 (inactive)
C=CC[C@@H]1C=C[C@H](ON=C(C)CCN2CCc3nc(CC)c(CC)cc3C2)[C@@H](CO)O1,-0.127,-0.392 (inactive),-0.439 (inactive),-1.29 (inactive),-0.0417 (inactive),0.189 (inactive),0.0116 (inactive),0.138 (inactive),-0.639,0.0178,0.0621 (inactive),-0.0738,-0.163,-5.51 (inactive)
CO[C@@H]1COC(=O)CCC[C@@H](C)[C@H](OC)COC(=O)CCC[C@H]1C,0.733,1.47 (inactive),0.367 (inactive),-0.0732 (inactive),-0.667 (inactive),1.6 (inactive),0.265 (inactive),-0.65 (inactive),0.276,-0.256,-0.201 (inactive),0.201,-0.0787,-1.03 (inactive)
O=C1[C@H]2[C@H]3[C@H](O)[C@H](O)CC(=NO[C@@H]4O[C@H](CO)[C@@H](O)[C@H](O)[C@H]4O)[C@@H]3CC[C@H]2C(=O)N1Cc1ccccc1,1.04,-0.391 (inactive),0.0897 (inactive),0.261 (inactive),0.565 (inactive),-0.497 (inactive),0.405 (inactive),1.21 (inactive),-0.145,0.0689,0.0711 (inactive),0.216,-0.165,0.638 (inactive)
